Assay results reported in PubChem BioAssay.
Calls of active or inactive are those of the source. No rule for the calls is given here.

target: Pantothenate synthetase (Mycobacterium tuberculosis (strain ATCC 25618 / H37Rv)) (UniProt P9WIL5); assay: Coupled enzyme confirmation of inhibitors against recombinant Mtb PanC (AID 375); settings: coupled enzyme assay; at 10 µM, stronger effect = higher value;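 also: 0% = full reaction with vehicle and 100% = no enzyme background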
Sequence (P9WIL5 whole entry, looked up): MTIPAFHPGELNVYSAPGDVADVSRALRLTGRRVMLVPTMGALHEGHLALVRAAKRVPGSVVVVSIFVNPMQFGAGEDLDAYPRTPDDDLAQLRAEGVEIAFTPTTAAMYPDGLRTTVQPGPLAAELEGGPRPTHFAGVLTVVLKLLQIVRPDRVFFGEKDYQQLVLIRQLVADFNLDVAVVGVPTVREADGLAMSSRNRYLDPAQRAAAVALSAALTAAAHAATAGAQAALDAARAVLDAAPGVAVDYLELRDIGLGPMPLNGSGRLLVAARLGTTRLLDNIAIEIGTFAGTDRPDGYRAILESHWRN

| Compound | inhibition |
| --- | --- |
| O=C(C1CCCO1)N1CCN(C(c2ccccc2)c2ccccc2)CC1 (configuration not stated) | 0% (inactive) |
| CCOC(=O)c1ccc(N2C(=O)CC(Sc3nnc(C)s3)C2=O)cc1 (configuration not stated) | 0% (inactive) |
| Nc1c(N2CCCCC2)c(=O)[nH]c(=O)n1-c1ccccc1 | 0% (inactive) |
| O=C(Nc1nc(-c2ccncc2)cs1)C1COc2ccccc2O1 (configuration not stated) | 0% (inactive) |
| CCN(CCCNC(=O)CC1Oc2ccc(C)cc2NC1=O)Cc1ccccc1 (configuration not stated) | 0% (inactive) |
| CCc1cc2c(=O)n(C(C)C(=O)OC3CCCCC3)cnc2s1 (configuration not stated) | 0% (inactive) |
| COc1ccccc1NC1=NC(c2ccc(Cl)cc2)N=C(N)N1 (configuration not stated) | 0% (inactive) |
| CCN(CC)C(=O)Cn1c(=O)n(Cc2ccccc2Cl)c2c1c(=O)n(C)c(=O)n2C | 3% (inactive) |
| CCOC(=O)c1sc(NC(=O)CSc2nnc(-c3ccco3)n2CC)c(C(=O)OCC)c1C | 0% (inactive) |
| CCOc1ccc(NS(=O)(=O)c2ccc(OCC(=O)N3CCCC3)cc2)cc1 | 0% (inactive) |
| Cn1c(=O)[nH]c(=O)c2c1nc(NCCCn1ccnc1)n2Cc1ccccc1 | 0% (inactive) |
| Cc1c(Cl)cccc1NC(=O)CCN1CCCCCC1 | 0% (inactive) |
| O=c1c(F)cn(C2CCCO2)c(=O)n1Cc1c(F)cccc1Cl (configuration not stated) | 0% (inactive) |
| COc1cccc(-c2nc(CSCC(=O)N3CCc4ccccc43)c(C)o2)c1 | 0% (inactive) |
| COc1cccc(-c2cc(C(F)(F)F)n3nc(N)nc3n2)c1 | 2% (inactive) |
| CCOC(=O)c1sc2ncn(/N=C/N(C)C)c(=O)c2c1C | 8% (inactive) |
| c1cc2c(cc1C1=Nn3c(nnc3C3CCCCC3)SC1)OCO2 | 0% (inactive) |
| CC(C)(C)n1nnnc1CN(Cc1ccco1)Cc1cc2cc3c(cc2[nH]c1=O)OCO3 | 0% (inactive) |
| CC(C)C(c1nnnn1CC1CCCO1)N1CCN(Cc2ccc3c(c2)OCO3)CC1 (configuration not stated) | 0% (inactive) |
| O=C(NCC1CCCO1)C1CCC(CNS(=O)(=O)c2ccccc2)CC1 (configuration not stated) | 5% (inactive) |
| Cc1cc(=O)oc2ccc(OCC(=O)N(Cc3ccc(F)cc3)Cc3ccco3)cc12 | 0% (inactive) |
| CCN1CCN(C(=O)N[C@@H](C(=O)N[C@@H]2C(=O)N3[C@@H]2SC(C)(C)[C@@H]3C(=O)O)c2ccccc2)C(=O)C1=O | 2% (inactive) |
